NFkB transloc pot – enhancers of NFkB p65 translocation in HUVEC – imaging, IL-1B stimulus, high-content imaging, primary screen; AID 819, 2007; hit rate 0.3% among 94,000; activation, % at 2 µM; HUVEC IL-1B NFkB p65 nuclear translocation imaging;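 active = activation above 40%, about the mean plus 3 SD, also judged a hit on visual image review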;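 note: percent activation is computed from the nuclear over cytoplasmic p65 intensity ratio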
sEH act – soluble epoxide hydrolase activators, primary screen, biochemical, human sEH | activation, % at 2 µM | hit rate 0.04% among 91,000 | Bifunctional epoxide hydrolase 2 (Homo sapiens), P34913 | purified human sEH enzymatic activity, activator screen; in the data active = activation above about 37%
HUVEC tox IL1B – cytotoxicity in IL-1B stimulated HUVEC, primary screen, cytotoxicity control for IL-1B NFkB translocation project, imaging, Hoechst nuclear count, IL-1B stimulus. AID 845, 2007. hit rate 0.41% among 94,000. HUVEC cell count loss. cell count reduction, % at 2 µM;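 active = cell count reduction more than 3 SD above the screen-wide mean, cut at about 70% in these data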;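 note: normalized per plate to untreated control cells as the no-loss baseline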
Cav3 T inh – Cav3.2 calcium influx blockers – cell-based, Fluo-4 calcium fluorescence, FDSS, MLSMR library, primary screen. Voltage-dependent T-type calcium channel subunit alpha-1H (Homo sapiens), O95180. Cav3.2-expressing cells; active compounds read low. B-score at 10 µM. hit rate 4% among 100,000. AID 449739, 2010;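 active = single-dose well whose peak fluorescence ratio is a statistical outlier from its plate by either plate-standardised score or position-corrected B-score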
Target sequence (O95180 whole entry, looked up): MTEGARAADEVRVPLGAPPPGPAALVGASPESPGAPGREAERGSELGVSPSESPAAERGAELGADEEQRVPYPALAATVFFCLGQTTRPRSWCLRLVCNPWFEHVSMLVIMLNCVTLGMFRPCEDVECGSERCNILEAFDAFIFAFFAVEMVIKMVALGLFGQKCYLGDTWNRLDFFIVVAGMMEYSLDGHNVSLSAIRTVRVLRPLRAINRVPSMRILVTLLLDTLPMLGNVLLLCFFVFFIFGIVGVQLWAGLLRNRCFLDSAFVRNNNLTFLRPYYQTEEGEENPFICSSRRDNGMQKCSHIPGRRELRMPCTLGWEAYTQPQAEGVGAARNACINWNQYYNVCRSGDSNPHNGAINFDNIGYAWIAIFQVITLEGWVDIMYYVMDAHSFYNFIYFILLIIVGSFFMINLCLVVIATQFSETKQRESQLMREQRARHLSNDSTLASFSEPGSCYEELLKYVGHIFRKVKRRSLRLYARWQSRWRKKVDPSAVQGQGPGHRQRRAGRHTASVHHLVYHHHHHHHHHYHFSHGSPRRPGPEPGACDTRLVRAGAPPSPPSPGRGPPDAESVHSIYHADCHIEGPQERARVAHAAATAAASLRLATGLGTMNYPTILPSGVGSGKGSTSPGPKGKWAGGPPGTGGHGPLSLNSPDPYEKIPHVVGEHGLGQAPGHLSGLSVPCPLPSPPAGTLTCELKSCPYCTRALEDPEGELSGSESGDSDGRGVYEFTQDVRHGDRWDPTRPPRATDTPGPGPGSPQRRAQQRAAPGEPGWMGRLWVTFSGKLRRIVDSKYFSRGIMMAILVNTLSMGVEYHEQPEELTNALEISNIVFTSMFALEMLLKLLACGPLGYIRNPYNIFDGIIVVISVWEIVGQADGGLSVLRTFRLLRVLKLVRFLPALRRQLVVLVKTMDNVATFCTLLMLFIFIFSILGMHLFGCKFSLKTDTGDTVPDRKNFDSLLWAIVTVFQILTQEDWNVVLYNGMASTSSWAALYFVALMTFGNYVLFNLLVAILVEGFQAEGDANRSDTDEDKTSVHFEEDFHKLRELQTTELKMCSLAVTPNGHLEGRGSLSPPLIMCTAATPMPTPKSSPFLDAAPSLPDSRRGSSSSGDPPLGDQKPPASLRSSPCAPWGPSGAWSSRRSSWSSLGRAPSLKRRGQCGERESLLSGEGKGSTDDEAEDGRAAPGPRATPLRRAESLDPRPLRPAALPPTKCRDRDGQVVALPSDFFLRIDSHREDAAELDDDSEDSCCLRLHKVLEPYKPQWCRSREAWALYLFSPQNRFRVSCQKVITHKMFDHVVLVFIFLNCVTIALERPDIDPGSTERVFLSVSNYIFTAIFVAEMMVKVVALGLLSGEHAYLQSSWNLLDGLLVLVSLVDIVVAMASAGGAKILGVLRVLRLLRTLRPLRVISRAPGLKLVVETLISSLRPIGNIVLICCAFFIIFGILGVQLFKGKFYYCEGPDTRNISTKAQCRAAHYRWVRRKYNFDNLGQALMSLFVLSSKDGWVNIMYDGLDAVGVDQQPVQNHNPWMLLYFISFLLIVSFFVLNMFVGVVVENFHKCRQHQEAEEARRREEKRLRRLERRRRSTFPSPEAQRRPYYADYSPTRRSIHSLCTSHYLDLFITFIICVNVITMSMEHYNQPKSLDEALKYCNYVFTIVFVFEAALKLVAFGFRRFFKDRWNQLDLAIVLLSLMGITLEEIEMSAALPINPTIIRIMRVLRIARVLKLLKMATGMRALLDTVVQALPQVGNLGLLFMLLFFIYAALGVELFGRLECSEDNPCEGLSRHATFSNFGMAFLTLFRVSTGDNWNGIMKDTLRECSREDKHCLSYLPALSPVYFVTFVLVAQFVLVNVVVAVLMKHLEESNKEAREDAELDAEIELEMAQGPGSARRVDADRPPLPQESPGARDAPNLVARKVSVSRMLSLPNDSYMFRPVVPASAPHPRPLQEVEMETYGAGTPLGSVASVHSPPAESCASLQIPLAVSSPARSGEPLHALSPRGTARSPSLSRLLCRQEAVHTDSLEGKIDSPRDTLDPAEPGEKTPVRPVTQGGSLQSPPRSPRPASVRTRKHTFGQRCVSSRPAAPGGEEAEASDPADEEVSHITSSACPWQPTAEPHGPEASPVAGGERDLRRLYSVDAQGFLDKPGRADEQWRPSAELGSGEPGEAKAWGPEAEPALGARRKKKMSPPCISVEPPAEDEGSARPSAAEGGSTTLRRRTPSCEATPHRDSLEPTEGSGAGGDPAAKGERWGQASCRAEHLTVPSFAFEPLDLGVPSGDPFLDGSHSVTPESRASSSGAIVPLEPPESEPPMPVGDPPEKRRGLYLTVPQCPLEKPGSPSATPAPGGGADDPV
NFkB transloc inh – inhibitors of IL-1B driven NFkB p65 nuclear import, primary screen, imaging, HUVEC, IL-1B stimulus, high-content imaging. HUVEC IL-1B NFkB p65 nuclear translocation imaging. inhibition, % at 2 µM. hit rate 0.43% among 94,000;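 active = inhibition above about 30% together with a positive call from visual inspection of the well image, limit read from the data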;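 note: nuclear over cytoplasmic p65 intensity ratio measured by imaging; 0% = IL-1B stimulated DMSO wells and 100% = unstimulated DMSO wells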
sEH inhibitor – soluble epoxide hydrolase inhibitors, primary screen, biochemical, human sEH. Bifunctional epoxide hydrolase 2 (Homo sapiens), P34913. inhibition, % at 2 µM. AID 707, 2007. hit rate 0.34% among 91,000. recombinant human sEH enzymatic activity assay; in the data active = inhibition above about 80%
* hit, by the source's call. Hits are enriched below; roughly 4.6% of the tested compounds scored in any of these assays.

What do the screens show for `O=c1c2ccccc2nc(-c2ccc(Cl)c(Cl)c2)n1O`?
sEH act: -5.2; Cav3 T inh: -4.26*; sEH inhibitor: 5.3

Results for O=C(NCc1ccccc1)c1ccc(-c2ccccc2F)o1 ?
NFkB transloc pot: 17.3; sEH act: -1.6; HUVEC tox IL1B: -1.6; Cav3 T inh: -4.23*; NFkB transloc inh: -17.3; sEH inhibitor: 3.9

Results for CCC(NC(=O)c1cccc(Cn2cc([N+](=O)[O-])cn2)c1)c1ccc(C(C)C)cc1 (centres undefined) ?
NFkB transloc pot: 8.0; sEH act: -3.8; HUVEC tox IL1B: -14.1; Cav3 T inh: -4.3*; NFkB transloc inh: -8.0; sEH inhibitor: 5.5

How did Cc1c(NC(=O)c2ccc(CN3CCc4ccccc4C3)cc2)c(=O)n(-c2ccccc2)n1C do in these assays?
NFkB transloc pot: 3.1; sEH act: -4.0; HUVEC tox IL1B: 3.5; Cav3 T inh: -2.47; NFkB transloc inh: -3.1; sEH inhibitor: 2.5

What do the screens show for `C=CCn1c(SCC(=O)Nc2ccc(N(C)C)cc2)nnc1-c1cccc(C)c1`?
NFkB transloc pot: -2.4; sEH act: -11.6; HUVEC tox IL1B: 14.7; Cav3 T inh: -0.0594; NFkB transloc inh: 2.4; sEH inhibitor: 9.0

How did CCC(C)NC(=O)Nc1ccc2c(c1)N(C)C(=O)c1ccccc1S2 (centres undefined) do in these assays?
NFkB transloc pot: -11.4; sEH act: -88.0; HUVEC tox IL1B: -2.2; Cav3 T inh: -1.41; NFkB transloc inh: 11.4; sEH inhibitor: 87.8*

What do the screens show for `O=c1c2ccccc2nc2c3ccccc3c(NCc3ccco3)nn12`?
NFkB transloc pot: -3.6; sEH act: 9.2; HUVEC tox IL1B: -12.4; NFkB transloc inh: 3.6; sEH inhibitor: -9.9

What do the screens show for `CCSc1nnc(-c2sc3nnc(-c4ccccc4)c(-c4ccccc4)c3c2N)o1`?
NFkB transloc pot: 9.8; sEH act: -1.6; HUVEC tox IL1B: 0.7; Cav3 T inh: -5.6*; NFkB transloc inh: -9.8; sEH inhibitor: 7.1

Results for CCOC(=O)c1ccc(NC(=O)CCOc2ccccc2)cc1 ?
NFkB transloc pot: 2.5; sEH act: -10.2; HUVEC tox IL1B: -74.4; Cav3 T inh: -2.16; NFkB transloc inh: -2.5; sEH inhibitor: 9.4

What do the screens show for `O=S(=O)(Nc1nc2ccccc2nc1N1CCN(c2ccccn2)CC1)c1ccc(Cl)cc1`?
NFkB transloc pot: 15.0; sEH act: 8.9; HUVEC tox IL1B: -3.2; Cav3 T inh: -4.7*; NFkB transloc inh: -15.0; sEH inhibitor: -5.5

How did Clc1ccc(CSc2nccn2Cc2ccccc2)cc1 do in these assays?
NFkB transloc pot: -3.1; sEH act: 2.6; HUVEC tox IL1B: 1.3; Cav3 T inh: -5.05*; NFkB transloc inh: 3.1; sEH inhibitor: -5.2

How did O=C(CSc1nnc(Cn2nnc3ccccc32)o1)N(Cc1ccc(F)cc1)c1ccccc1 do in these assays?
NFkB transloc pot: -3.5; sEH act: 12.3; HUVEC tox IL1B: -5.5; Cav3 T inh: -2.26; NFkB transloc inh: 3.5; sEH inhibitor: -11.9

Results for Cc1cccc(-n2nnnc2SCC(=O)c2cc(C)n(CC3CCCO3)c2C)c1 (centres undefined) ?
Cav3 T inh: -5.43*

What do the screens show for `CC(=O)N(Cc1ccco1)C1(C(=O)NC2CCCCC2)CCCCC1`?
NFkB transloc pot: -8.2; sEH act: -11.6; HUVEC tox IL1B: 15.2; Cav3 T inh: -0.203; NFkB transloc inh: 8.2; sEH inhibitor: 11.9

How did c1ccc2nc(-c3nc4ccccc4[nH]3)ccc2c1 do in these assays?
Cav3 T inh: -0.113

How did Cc1nc2cc(-c3ccsc3-n3c(C)ccc3C)[nH]n2c(=O)c1Cl do in these assays?
NFkB transloc pot: -2.6; sEH act: 1.7; HUVEC tox IL1B: 5.1; Cav3 T inh: -4.66*; NFkB transloc inh: 2.6; sEH inhibitor: -2.3

What do the screens show for `O=C(Cc1ccccc1)N/N=C/c1ccc(OC(=O)/C=C\c2ccco2)cc1`?
NFkB transloc pot: -5.8; sEH act: -40.8; HUVEC tox IL1B: 7.1; Cav3 T inh: 0.484; NFkB transloc inh: 5.8; sEH inhibitor: 40.1

What do the screens show for `CCCCN(C)C(=O)CSc1nc(NCc2ccc(OC)cc2)c2ccccc2n1`?
NFkB transloc pot: 9.4; sEH act: 2.3; HUVEC tox IL1B: 0.0; Cav3 T inh: -1.48; NFkB transloc inh: -9.4; sEH inhibitor: 0.6

What do the screens show for `COc1ccc(C(=O)c2ccc(OC)c3cccc(O)c23)cc1OC`?
NFkB transloc pot: 10.6; sEH act: -6.4; HUVEC tox IL1B: -7.0; Cav3 T inh: -1.45; NFkB transloc inh: -10.6; sEH inhibitor: 5.9

What do the screens show for `Cc1ccc(N(C(=O)Cc2c[nH]c3ccccc23)C(C(=O)NC2CCCCC2)c2ccco2)cc1` (centres undefined)?
NFkB transloc pot: -8.3; sEH act: 7.6; HUVEC tox IL1B: -3.3; Cav3 T inh: -4.82*; NFkB transloc inh: 8.3; sEH inhibitor: -4.2

How did Cc1ccccc1C(=O)c1cccn1CC(=O)NCc1ccc2c(c1)OCO2 do in these assays?
NFkB transloc pot: 12.9; sEH act: -2.8; HUVEC tox IL1B: 0.5; Cav3 T inh: -2.14; NFkB transloc inh: -12.9; sEH inhibitor: 5.8

What do the screens show for `CC(=O)Nc1ccccc1-c1nc2ccc(C(=O)N3CCN(c4cc(C)ccc4C)CC3)cc2[nH]c1=O`?
NFkB transloc pot: -8.7; sEH act: 29.5; HUVEC tox IL1B: -2.5; Cav3 T inh: -3.66*; NFkB transloc inh: 8.7; sEH inhibitor: -32.9

Results for O=C(COc1ccc(S(=O)(=O)NCc2ccccc2)cc1)NCC1CCCO1 (centres undefined) ?
NFkB transloc pot: 2.2; sEH act: -7.6; HUVEC tox IL1B: -0.7; Cav3 T inh: 0.393; NFkB transloc inh: -2.2; sEH inhibitor: 6.9

What do the screens show for `CCCN1CCN(CCCNC(=O)c2cc3c(=O)n(C)c4ccccc4c3n2C)CC1`?
NFkB transloc pot: -89.5; HUVEC tox IL1B: -6.5; Cav3 T inh: 0.795; NFkB transloc inh: 89.5*

How did Cc1c(-c2cccs2)[n+](=O)c2c(n1[O-])CCC2 do in these assays?
NFkB transloc pot: -7.0; sEH act: 0.0; HUVEC tox IL1B: -24.1; Cav3 T inh: 1.13; NFkB transloc inh: 7.0; sEH inhibitor: -0.4

How did O=c1[nH]c(=O)n(C2CCCCCC2)c(O)c1C=NCc1ccc(F)cc1 do in these assays?
NFkB transloc pot: 4.7; sEH act: -2.9; HUVEC tox IL1B: 9.7; Cav3 T inh: -6.67*; NFkB transloc inh: -4.7; sEH inhibitor: 6.5

How did CN1CCN(S(=O)(=O)c2cccc([N+](=O)[O-])c2)CC1 do in these assays?
NFkB transloc pot: -4.0; sEH act: 38.6*; HUVEC tox IL1B: 7.1; Cav3 T inh: 0.453; NFkB transloc inh: 4.0; sEH inhibitor: -34.8

Results for O=C(O)CCCCCCNS(=O)(=O)c1ccccc1 ?
NFkB transloc pot: 4.3; sEH act: 12.5; HUVEC tox IL1B: -2.4; Cav3 T inh: 1.09; NFkB transloc inh: -4.3; sEH inhibitor: -19.1

What do the screens show for `COc1ccc(-n2c(Cc3cccn3C)nnc2SCC(N)=O)cc1`?
NFkB transloc pot: 5.9; sEH act: -3.8; HUVEC tox IL1B: 12.2; Cav3 T inh: -0.279; NFkB transloc inh: -5.9; sEH inhibitor: 3.7

How did CC1CCC(NC(=O)Cn2c3c(c(-c4ccccc4Cl)cc2=O)CCC3)CC1 (centres undefined) do in these assays?
NFkB transloc pot: -1.2; sEH act: -22.5; HUVEC tox IL1B: -17.7; Cav3 T inh: -5.12*; NFkB transloc inh: 1.2; sEH inhibitor: 23.8

Screening results (PubChem)
